Measurements from PubChem BioAssay (EPA / NIEHS).
Where “and” joins values, the source holds several entries; their conditions need not be identical. Equal values may be shown once. Some compounds were tested as several samples or in several runs, with calls that do not always agree. Calls of active or inactive are those of the source. Rule for the calls: active = hit-call score of the fitted dose curve at least 0.9, where 1 is the maximum; inactive = score below 0.9.

Each compound was assayed against Hepatocyte nuclear factor 6 (Homo sapiens) (UniProt Q9UBC0) (assay: ATG_HNF6_CIS: Attagene CIS-FACTORIAL HepG2 Assay for human Hepatocyte Nuclear Factor 6 (HNF6) (AID 2282952)). Settings: HepG2 Attagene cis-factorial HNF6 reporter transcription; actives raise or lower the signal.
Sequence of Hepatocyte nuclear factor 6 (Homo sapiens) (Q9UBC0 whole entry, looked up): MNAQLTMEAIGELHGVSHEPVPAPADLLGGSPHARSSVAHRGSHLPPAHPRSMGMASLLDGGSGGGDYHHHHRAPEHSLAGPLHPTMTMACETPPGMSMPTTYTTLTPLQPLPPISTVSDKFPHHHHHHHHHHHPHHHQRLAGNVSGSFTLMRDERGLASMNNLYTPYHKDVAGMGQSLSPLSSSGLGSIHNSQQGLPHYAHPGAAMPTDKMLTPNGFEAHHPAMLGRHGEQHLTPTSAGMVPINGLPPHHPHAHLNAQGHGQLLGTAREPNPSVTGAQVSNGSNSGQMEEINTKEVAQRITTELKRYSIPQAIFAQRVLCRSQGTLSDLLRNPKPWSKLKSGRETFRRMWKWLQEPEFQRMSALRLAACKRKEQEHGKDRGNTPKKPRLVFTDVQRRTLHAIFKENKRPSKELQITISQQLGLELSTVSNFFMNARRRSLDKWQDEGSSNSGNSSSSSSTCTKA
Procedure: ATG_CIS is a cell-based, multiplexed-readout assay that uses HepG2, a human liver cell line, with measurements taken at 24 hours after chemical dosing in a 24-well plate.ATG_HNF6_CIS is one of 52 assay component(s) measured or calculated from the ATG_CIS assay. It is designed to make measurements of mRNA induction, a form of inducible reporter, as detected with fluorescence intensity signals by Reverse transcription polymerase chain reaction (RT-PCR) and Capillary electrophoresis technology.Data from the assay component ATG_HNF6_CIS was analyzed into 1 assay endpoint. This assay endpoint, ATG_HNF6_CIS, was analyzed with bidirectional fitting relative to DMSO as the negative control and baseline of activity. Using a type of inducible reporter, measures of mRNA for gain or loss-of-signal activity can be used to understand the reporter gene at the transcription factor-level as they relate to the gene ONECUT1. Furthermore, this assay endpoint can be referred to as a primary readout, because this assay has produced multiple assay endpoints where this one serves a reporter gene function. To generalize the intended target to other relatable targets, this assay endpoint is annotated to the dna binding intended target family, where the subfamily is homeobox protein.
Human liver HepG2 cells are transiently transfected with multiple reporter transcription units (MRTUs) in 6-well plates using FuGene 6 reagent (Roche; 3 ml FuGene/1 mg DNA). The MRTU constructs are regulated by a cis-regulating element (promoter). […] A major difference between the CIS and TRANS system is that in CIS activities of endogenous TFs are measured, whereas the TRANS assay evaluates changes in activities of exogenous, chimeric NR-Gal4 proteins. […] At the end of 24 hour incubation, total RNA was isolated using TriZol reagent (Invitrogen). The isolated RNA is then reverse-transcribed using oligo(dT) primer and Mo-MLV reverse transcriptase (Invitrogen) with DNAse I (Ambion) treatment for 30 min. The one-tenth of the produced cDNA was amplified by PCR using Taq DNA polymerase (Invitrogen) and two reporter sequence-specific primers. The PCR products were fluorescently labeled by primer extension with 6-arboxyfluorescein (6-FAM) 5'-labeled reporter sequence-specific primer (2 min at 95 C, 20 s at 68 C and 10 min at 72 C) and these products were digested with 5U of HpaI (New England Biolabs) for 2h at 37 C. The fragments were purified using Qiaquick PCR columns (Qiagen), analyzed on an ABI 3130xL genetic analyzer (Applied Biosystems) with peak positions identified by using a set of X-rhodamine (ROX)-labeled MapMarker1000 molecular weight standards (BioVentures). The raw capillary electrophoresis data was processed using Attagraph software (Attagene).
`COC(=O)c1ccccc1S(=O)(=O)NC(=O)N(C)c1nc(C)nc(OC)n1` was tested, and the outcome was “inactive”.
For `CNC(=O)Oc1cccc(N=CN(C)C)c1`, the outcome was “inactive”.
With `[2H]C1([2H])[n+]2ccccc2-c2cccc[n+]2C1([2H])[2H]` the outcome was “inactive”.
In the case of `N#Cc1c(Cl)c(Cl)c(Cl)c(C#N)c1Cl`, the outcome is reported as “inactive”.
`O=S(=O)(O)C(F)(F)C(F)(F)C(F)(F)C(F)(F)C(F)(F)C(F)(F)C(F)(F)C(F)(F)F` was tested, and the AC50 was 24.7 µM (active) and 208 µM (active) and 272 µM (active) and the outcome was “inactive”.
`OCCOc1ccccc1` was tested, and the outcome was “inactive”.
With `CCS(=O)(=O)c1cccnc1S(=O)(=O)NC(=O)Nc1nc(OC)cc(OC)n1` the outcome was “inactive”.
With `CC1(C)C(C=C(Cl)Cl)C1C(=O)OC(C#N)c1ccc(F)c(Oc2ccccc2)c1` (stereo not given) the outcome was “inactive”.
In the case of `CCOc1nc(NC)nc(NC(=O)NS(=O)(=O)c2ccccc2C(=O)OC)n1`, the outcome is reported as “inactive”.
In the case of `CCC(C)(NC(=O)c1cc(Cl)c(C)c(Cl)c1)C(=O)CCl` (stereo not given), the outcome is reported as “inactive”.
For `C[C@H]1[C@H](c2ccc(Cl)cc2)SC(=O)N1C(=O)NC1CCCCC1`, the outcome was “inactive”.
`Oc1cc(Cl)ccc1Oc1ccc(Cl)cc1Cl` was tested, and the outcome was “inactive”.
`N#CN` was tested, and the outcome was “inactive”.
With `CCN(CC)C(=O)SCc1ccc(Cl)cc1` the outcome was “inactive”.
For `COC(=O)c1ccccc1S(=O)(=O)NC(=O)Nc1nc(C)nc(OC)n1`, the outcome was “inactive”.
In the case of `CCCN(CCOc1c(Cl)cc(Cl)cc1Cl)C(=O)n1ccnc1`, the outcome is reported as “inactive”.
For `CC(C)(C)C(O)C(Oc1ccc(Cl)cc1)n1cncn1` (stereo not given), the outcome was “inactive”.
For `CCc1ccc(C(=O)NN(C(=O)c2cc(C)cc(C)c2)C(C)(C)C)cc1`, the outcome was “inactive”.
In the case of `O=C(O)COc1ccc(Cl)cc1Cl`, the outcome is reported as “inactive”.
For `O=C1c2ccccc2C(=O)N1SC(Cl)(Cl)Cl`, the outcome was “inactive”.
`O=C(O)CCCOc1ccc(Cl)cc1Cl` was tested, and the outcome was “inactive”.
With `CC(C)OC(=O)Nc1cccc(Cl)c1` the outcome was “inactive”.
`CCCN(CCC)c1c([N+](=O)[O-])cc(C(F)(F)F)cc1[N+](=O)[O-]` was tested, and the outcome was “inactive”.
`Cc1[nH]c(=O)n(C(C)(C)C)c(=O)c1Cl` was tested, and the outcome was “inactive”.
`O=C(O)C(F)(F)C(F)(F)C(F)(F)C(F)(F)C(F)(F)C(F)(F)C(F)(F)F` was tested, and the outcome was “inactive”.
In the case of `O=[N+]([O-])/N=C1\NCCN1Cc1ccc(Cl)nc1`, the outcome is reported as “inactive”.
`ClC1C(Cl)C(Cl)C(Cl)C(Cl)C1Cl` (stereo not given) was tested, and the outcome was “inactive”.
With `O=C(Nc1ccccc1)Nc1cnns1` the outcome was “inactive”.
`O=[N+]([O-])c1c(Cl)c(Cl)c(Cl)c(Cl)c1Cl` was tested, and the outcome was “inactive”.
In the case of `CNC(=O)/C=C(\C)OP(=O)(OC)OC`, the outcome is reported as “inactive”.
In the case of `O=S1OCC2C(CO1)C1(Cl)C(Cl)=C(Cl)C2(Cl)C1(Cl)Cl` (stereo not given), the outcome is reported as “inactive”.
`CC[C@H](C)[C@H]1O[C@]2(C=C[C@@H]1C)C[C@@H]1C[C@@H](C/C=C(\C)[C@@H](O[C@H]3C[C@H](OC)[C@@H](O[C@H]4C[C@H](OC)[C@@H](O)[C@H](C)O4)[C@H](C)O3)[C@@H](C)/C=C/C=C3\CO[C@@H]4[C@H](O)C(C)=C[C@@H](C(=O)O1)[C@]34O)O2` (tested in a mixture with another compound) was tested, and the outcome was “inactive”.
In the case of `CC1(c2ccc(Oc3ccccc3)cc2)OC(=O)N(Nc2ccccc2)C1=O` (stereo not given), the outcome is reported as “inactive”.
With `O=C(NC(=O)c1c(F)cccc1F)Nc1ccc(OC(F)(F)C(F)OC(F)(F)F)c(Cl)c1` (stereo not given) the outcome was “inactive”.
In the case of `Clc1ccccc1-c1nnc(-c2ccccc2Cl)nn1`, the outcome is reported as “inactive”.
In the case of `CCC(C)(C)C(=O)OC1=C(c2ccc(Cl)cc2Cl)C(=O)OC12CCCCC2`, the outcome is reported as “inactive”.
In the case of `CNC(=O)CSP(=S)(OC)OC`, the outcome is reported as “inactive”.
In the case of `COP(=S)(OC)Oc1ccc(SC)c(C)c1`, the outcome is reported as “inactive”.
In the case of `COP(=O)(OC)OC=C(Cl)Cl`, the outcome is reported as “inactive”.
